Source: PubChem (NMMLSC)
Rab7 wt modul: alters GTP binding to wildtype dog Rab7; GTP binding activity (percent of control), % at 10 µM; GST-Rab7 beads, fluorescent GTP binding, flow cytometry; actives lie on both sides; untreated = 100%, excess cold GTP = 0%; hit rate 0.055% among 190,000;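 active means fluorescent GTP binding to Rab7 beads changed by at least 20 points from the 100% baseline, either direction, mostly lower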;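 further: median green fluorescence of bound Bodipy-FL-GTP per Rab7 bead population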
Rac1 wt GTP bind: modulators of human Rac1 wildtype GTP binding; P63000; GST-Rac1 beads, fluorescent GTP binding, flow cytometry; actives lie on both sides; 0 = cold GTP competed, 100 = untreated; GTP binding activity (% of control), % at 10 µM; hit rate 0.27% among 190,000; AID 757;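 active means GTP binding activity at least 20 points away from the 100% control level, either lower or higher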
HRas wt GTP bind: modulators of GTP binding to human HRas wildtype; GST-Ras wt beads, Bodipy-FL-GTP binding, flow cytometry; actives lie on both sides; P01112; GTP binding activity, % at 10 µM; AID 759; hit rate 0.14% among 190,000;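 active means GTP binding activity at least 20% away from the 100% baseline, either lowered as inhibitor or raised as activator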;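 further: 0% = unlabeled GTP competition control and 100% = no-compound control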
Target sequence (P01112 whole entry, looked up): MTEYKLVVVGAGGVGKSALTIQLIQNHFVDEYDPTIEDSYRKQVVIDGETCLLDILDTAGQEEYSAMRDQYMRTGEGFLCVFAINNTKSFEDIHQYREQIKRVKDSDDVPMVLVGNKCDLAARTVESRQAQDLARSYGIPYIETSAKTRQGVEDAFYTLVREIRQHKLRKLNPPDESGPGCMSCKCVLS
Cdc42 wt: changes GTP binding to wildtype human Cdc42; P60953; GST-Cdc42 beads, Bodipy-GTP binding, flow cytometry; actives lie on both sides; percent activity (GTP binding), % at 10 µM; hit rate 0.2% among 190,000;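 active means percent activity GTP binding at least 20 points away from the 100% baseline, either down as inhibitor or up as activator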;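 further: median bead fluorescence of bound Bodipy-FL-GTP at 100 nM; 0% = excess unlabeled GTP control and 100% = no compound control; below 100% means less GTP binding so inhibitor and above means activator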
Target sequence (P60953 whole entry, looked up): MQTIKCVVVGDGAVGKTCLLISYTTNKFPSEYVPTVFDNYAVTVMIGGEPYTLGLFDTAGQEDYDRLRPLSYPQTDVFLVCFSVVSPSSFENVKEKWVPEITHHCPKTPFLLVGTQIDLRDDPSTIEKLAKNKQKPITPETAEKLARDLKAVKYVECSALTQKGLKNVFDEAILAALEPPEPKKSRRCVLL
Rac1 mut GTP: modulators of GTP binding to human Rac1 activated mutant; P63000; GST-Rac1 activated beads, fluorescent GTP binding, flow cytometry; actives lie on both sides; 100% means binding = to untreated wells; percent activity (GTP binding), % at 10 µM; hit rate 0.11% among 190,000; AID 764;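 active means GTP binding at least 20 percentage points away from the 100% baseline, in either direction, so actives lie on both sides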
Rab2A wt mod: changes GTP binding to wildtype dog Rab2A, up or down. P61105. AID 760. GTP binding activity, % at 10 µM. hit rate 0.19% among 190,000. GST-Rab2 wt beads, Bodipy-GTP binding, flow cytometry;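 active means GTP binding activity at least 20 points away from 100%, either lowered or raised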;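 further: 0% = beads with excess unlabeled GTP and 100% = no-compound control corrected for plate trend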
* hit, by the source's call; [ ] = dose if it differs, or a comment. Shown are actives, neighbours in structure and some others; about 0.38% of the full set was active somewhere.

SMILES	Rab7 wt modul	Rac1 wt GTP bind	HRas wt GTP bind	Cdc42 wt	Rac1 mut GTP	Rab2A wt mod
Cc1sc2ncnc(Sc3ccccc3C(=O)O)c2c1C	122.0*[activator]	145.0*[activator]	124.0*[activator]	137.0*[activator]	132.0*[activator]	134.0*[activator]
S=C(NCCc1ccccc1)N1CCn2cccc2C1c1cccnc1 (stereo not given)	86.0	78.0*	81.0	78.0*	77.0*	80.0
COc1ccc2o/c(=N/NC(=O)c3cccs3)c(C(N)=O)cc2c1	91.0	57.0*	61.0*	60.0*	80.0	61.0*
COc1cccc(-n2c(SCC(=O)NCCC3=CCCCC3)nc3n[nH]c(C)c3c2=N)c1	87.0	88.0	73.0*	75.0*	89.0	76.0*
COc1ccc(S(=O)(=O)n2oc(=O)cc2-c2ccccc2)cc1	89.0	94.0	83.0	79.0*	90.0	79.0*
CC1(C)C2CCC1(CS(=O)(=O)Nc1ccccc1)C(=O)C2 (stereo not given)	100.0	95.0	97.0	95.0	96.0	96.0
N#CCc1c(C#N)c(N)nc(N2CCN(C=O)CC2)c1C#N	89.0	73.0*	79.0*	78.0*	86.0	77.0*
O=C(Nc1ccc(Cl)cc1Cl)N1CCN(c2ncccn2)CC1	94.0	97.0	94.0	95.0	94.0	95.0
O=S(=O)(Nc1cc(Sc2ncn[nH]2)c(O)c2ccccc12)c1ccccc1	91.0	78.0*	92.0	95.0	89.0	91.0
CC(CCc1ccccc1)NC(=O)Cc1cccs1 (stereo not given)	104.0	101.0	100.0	100.0	98.0	100.0
COc1cc(/C=N/Nc2ccc(S(N)(=O)=O)cc2)cc(OC)c1OC	98.0	79.0*	89.0	89.0	88.0	89.0
Nc1[nH]nc2ncc3cc4ccccc4nc3c12	88.0	68.0*	85.0	80.0	83.0	82.0
Cc1cc(C)cc(-n2cc(C(=O)O)c(=O)cc2C)c1	99.0	102.0	96.0	97.0	95.0	97.0
COc1ccccc1NC(=S)N1CCN(C(=O)C2CCCO2)CC1 (stereo not given)	103.0	99.0	100.0	98.0	97.0	99.0
O=C(NCc1ccccc1)C1=C[C@H](C2CC2)C[C@H](OCCCCO)O1	104.0	100.0	100.0	95.0	97.0	98.0
Cc1ccc(Nc2nnc(SCC(=O)NCCN3C(=O)CSC3=O)s2)cc1	97.0	100.0	99.0	104.0	100.0	98.0
Nc1nonc1-c1nc2ccccc2n1CC(=O)N/N=C/c1ccc(-c2ccccc2C(=O)O)o1	86.0	77.0*	84.0	85.0	86.0	82.0
Cn1c(=O)c2c(nc(N3CCc4ccccc4C3)n2C)n(C)c1=O	85.0	69.0*	81.0	80.0*	83.0	81.0
CC(NC(=O)c1ccc(C23CC4CC(CC(C4)C2)C3)cc1)C(=O)O (stereo not given)	105.0	100.0	100.0	98.0	97.0	99.0
c1ccc2[nH]c3cc4ncnc4cc3nc2c1	87.0	79.0*	77.0*	83.0	91.0	77.0*
Cc1nnc2ccc(-c3cccc(NC(=O)c4ccc(Cl)nc4)c3)nn12	95.0	86.0	91.0	91.0	91.0	91.0
Cc1ccccc1NC(=O)C1CCCN(S(=O)(=O)c2cccc3cccnc23)C1 (stereo not given)	101.0	103.0	100.0	98.0	100.0	97.0
CCOc1cccc(CNCCSc2nnnn2C)c1	98.0	95.0	95.0	97.0	95.0	97.0
NC(=O)c1c(NC(=O)c2cnccn2)sc2c1CCCC2	87.0	70.0*	83.0	82.0	85.0	80.0
CCOC(=O)n1c(=O)[nH]c2ccc(Br)cc21	94.0	97.0	95.0	94.0	94.0	91.0
SMILES	Rab7 wt modul	Rac1 wt GTP bind	HRas wt GTP bind	Cdc42 wt	Rac1 mut GTP	Rab2A wt mod
Cc1cc(C)cc(OCC(=O)Nc2nonc2NC(=O)COc2cc(C)cc(C)c2)c1	95.0	97.0	94.0	96.0	95.0	95.0
COc1ccc2ccccc2c1/C=N/NC(=S)Nc1cc(S(=O)(=O)N2CCOCC2)ccc1N1CCOCC1	97.0	106.0	103.0	108.0	101.0	100.0
Cn1c(O)c(N=NC(=O)c2ccccc2O)c2ccccc21	98.0	96.0	94.0	93.0	93.0	92.0
O=C1OC(c2ccc(F)cc2)=C/C1=C\c1ccc([N+](=O)[O-])o1	124.0*[activator]	113.0	112.0	115.0	103.0	118.0
CCN1CCCc2cc(CN(CCN3CCOCC3)C(=S)Nc3cccc(Cl)c3)ccc21	106.0	102.0	100.0	98.0	94.0	102.0
O=C1c2ccccc2-n2c1nc1ccccc1c2=O	97.0	77.0*	82.0	81.0	88.0	82.0
S=C(NCc1ccccc1)N1CCn2cccc2C1c1cccnc1 (stereo not given)	97.0	97.0	98.0	98.0	95.0	96.0
Cc1ccccc1NCc1nnc2n1CCCCC2	103.0	101.0	99.0	97.0	97.0	99.0
CCOC(=O)Cc1csc(NC(=O)CSc2nc(-c3ccccc3)c(C#N)c(=O)[nH]2)n1	86.0	88.0	84.0	84.0	79.0*	85.0
O=C(Nc1cccc(S(=O)(=O)N2CCCC2)c1)c1ccc2c(c1)OCO2	92.0	90.0	92.0	99.0	94.0	90.0
COc1cc(C#CC#CCN2CCCCC2)ccc1O	96.0	101.0	100.0	102.0	101.0	99.0
N#CCc1c(C#N)c(N)nc(N2CCN(S(=O)(=O)c3ccccc3)CC2)c1C#N	97.0	95.0	93.0	95.0	94.0	94.0
O=c1c2ccccc2nc2c3ccccc3c(NCc3cccnc3)nn12	86.0	69.0*	75.0*	72.0*	84.0	72.0*
Cc1cc(C)n(-c2nnc(NC34CC5CC(CC(C5)C3)C4)nn2)n1	102.0	104.0	99.0	94.0	101.0	93.0
O=C(Nc1ncn[nH]1)c1ccc(S(=O)(=O)N2CCOCC2)cc1	92.0	91.0	88.0	94.0	92.0	100.0
Cc1ccccc1NC(=O)CN1C(=O)S/C(=C\c2ccc(-c3cc(C(=O)O)ccc3C)o2)C1=O	91.0	87.0	86.0	79.0*	83.0	85.0
CCOc1c(Cl)cc(/C=N/NC(N)=S)cc1OC	103.0	99.0	96.0	99.0	98.0	100.0
CCC(=O)c1ccc(OCC(=O)O)c(OC)c1	96.0	122.0*[activator]	100.0	105.0	104.0	101.0
COC(=O)c1ccc(COc2ccccc2/C=N/Nc2cccc(C(=O)O)c2)cc1	126.0*[activator]	141.0*[activator]	121.0*[activator]	124.0*[activator]	128.0*[activator]	128.0*[activator]
COc1cc(NC(=S)N2CCC(C(O)(c3ccccc3)c3ccccc3)CC2)cc(OC)c1	98.0	100.0	99.0	98.0	99.0	99.0
